A1 inh = inhibitors of A1; AID 2241; caspase activation, % (concentration not given with the values); 21,000 tested, 0.51% active; MEF A1-2A-BIM cells, caspase-Glo luminescence, 3 h; percent of clofoctol signal, DMSO as zero;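 active = most replicate scores above 10, or exactly half above 10 with mean activity above 10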;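 also: effector caspase 3 and 7 activity cleaving a DEVD luciferin substrate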
An asterisk follows results filed as active; ! = not active in a repeat. Shown is part of a subset that was picked to be rich in hits.

SMILES	A1 inh
CC(C)=CCc1c(O)cc(O)c2c1O[C@H](c1ccccc1)CC2=O	22.6*
O=C(Nc1cc(-c2ccc(Cl)cc2)nn1-c1ccc(F)cc1)C1CCC1	0.0
COc1cccc(-c2cc(C(=O)N3CCOCC3)on2)c1	-5.7
Cc1c(C(=O)N2CCCC2)oc2ccc3c(c12)C(=O)CC(C)(C)O3	-0.3
O=C1C[C@H](c2ccccc2)Oc2c(Cc3ccccc3O)c(O)cc(O)c21	-0.7
O=C(Cc1ccccc1)Nc1ccc(Cl)c(Cl)c1	-1.0
CCOC(=O)c1cccc(NS(=O)(=O)c2cc(C(=O)OCC)n(C)c2)c1	-1.6
Clc1ccccc1CSc1nc(NCC2CCCO2)c2ccccc2n1 (centres undefined)	-0.3
CCC(Sc1nc2ccc(Br)cc2c2nc3ccccc3n12)C(=O)NCC1CCCO1 (centres undefined)	0.5
CC(C)C(=O)/C=C1/Sc2ccccc2N1C	-1.7
CCc1ccc(N=Cc2c(O)[nH]c(=S)[nH]c2=O)cc1	-1.0
Nc1nc(Cl)nc2c1ncn2C1OC(CO)[C@H](O)[C@H]1F (some centres undefined)	1.2
O=C1c2ccccc2-c2nn(C(=O)C3CCCCC3)c3cccc1c23	-0.3
CCCC(C)C(=O)NCc1ccc(C)cc1 (centres undefined)	-0.3
COc1cccc2sc(=NC(=O)Cc3cccc4ccccc34)n(C)c12	10.1*
Cc1nn(CC(=O)NCC2CCCO2)c(=O)c2cc3occc3n12 (centres undefined)	0.8
CCOC(=O)c1noc(C)c1-c1csc(COc2cc(Cl)cc(Cl)c2)n1	0.5
CC(C)Cn1c2ccc(Br)cc2c2nc3ccccc3nc21	-0.2
CCc1ccc(N=Cc2c(O)n(-c3ccccc3)c(=O)c3ccccc23)cc1	40.7*
O=c1c(S(=O)(=O)c2ccccc2)cn(Cc2ccc(F)cc2)c2ccc(F)cc12	0.0
CN(Cc1ccccc1)C(=O)c1cccs1	0.5
CCNc1nc(N2CCOCC2)nc(N2CCC(Cc3ccccc3)CC2)n1	-0.9
N#CCSc1nc2cc(C(=O)NCc3ccccc3)ccc2c(=O)n1CCc1ccccc1	21.7*
O=C(/C=c1\[nH]/c(=C/c2ccc(F)cc2)c(=O)[nH]c1=O)c1ccccc1	11.9*
C=CCn1c(-c2ccc(OC)cc2)csc1=Nc1ccc(Br)cc1	-0.1
SMILES	A1 inh
CCCCC1CCC(C(=O)Nc2c3c(nn2-c2ccc(F)cc2)CS(=O)(=O)C3)CC1 (centres undefined)	15.4*
CC(=O)NCCSc1nc(-c2cccs2)cc(-c2ccc(F)cc2)c1C#N	10.5*
CCC(C(=O)NCc1cccc(OC)c1OC)n1sc2ccccc2c1=O (centres undefined)	0.4
N#Cc1c(C(F)(F)F)cc(-c2cccs2)nc1SCC(=O)c1ccccc1	-1.3
OC(CN1CCNCC1)Cn1c2ccc(Br)cc2c2cc(Br)ccc21 (centres undefined)	16.0*!
COc1cccc(NC(=O)Cn2c(=O)c3cccn3c3ccccc32)c1	-0.3
CC(C)(C)c1ccc(-c2noc(CSc3n[nH]c(=O)n3-c3cccnc3)n2)cc1	-0.3
O=C1c2ccccc2C2CC(c3cc(Cl)ccc3Cl)=NN12 (centres undefined)	0.1
CCOc1ccc(N=c2scc(-c3ccc(S(=O)(=O)N(CC)CC)cc3)n2CCCO)cc1	-1.1
Oc1c(C(c2ccncc2)N2CCCC2)ccc2cccnc12 (centres undefined)	4.8
COc1ccc(Cn2nnc3c(=O)[nH]c(C4CCCN(S(=O)(=O)c5ccccc5)C4)nc32)cc1 (centres undefined)	0.6
CC1=CC(C)C(C(=O)O)C(C(=O)Nc2ccccc2)C1 (centres undefined)	0.9
COc1ccccc1C1CCN(Cc2cccc3ccccc23)CC1	1.9
CN(C)S(=O)(=O)c1ccc(C(=O)NCCC23CC4CC(CC(C4)C2)C3)cc1	-0.4
Cn1c(O)c(C=Nc2cccc(CO)c2)c2ccccc21	-3.0
COC(=O)c1ccc2nc[nH]c2c1	-0.2
CNC(=S)N(Cc1ccc(OC)cc1OC)c1ccc(I)cc1	0.7
N#CCSc1nc2ccccc2c(=O)n1CCCC(=O)NCc1ccco1	-0.7
CC1CC(=O)c2c(ccc3c2C(=O)c2c(O[C@@H]4O[C@@H](C)[C@H](O)[C@@H](O)[C@H]4O)cccc2C3=O)C1 (some centres undefined)	0.6
CCOc1ccc2nc(N3CCCC(C(=O)Nc4ccc(C)cc4Cl)C3)sc2c1 (centres undefined)	0.3
CCCCN(C)c1sc(S(C)(=O)=O)nc1S(=O)(=O)c1ccc(C)cc1	0.1
CC(C)(C)c1ccc(C(=O)Nc2cccc(C(F)(F)F)c2)cc1	1.0
COc1cc2c(cc1OC)C(COc1ccc(F)cc1)N(C(=O)c1ccc(Cl)cc1)CC2 (centres undefined)	-0.7
COC(=O)Cn1c(=O)c2cccn2c2ccccc21	0.5
O=C1OCCN/C1=C\C(=O)c1ccccc1	-0.2
COc1cccc2c1C(=O)c1c(O)c3c(c(O)c1C2=O)C[C@@](O)(C(C)=O)C[C@@H]3O[C@H]1C[C@H](N)[C@H](O)[C@H](C)O1	15.3*
Oc1ccc(/C=N/c2nccs2)cc1	-0.3

Bioassay records from PubChem BioAssay.
